# Bioassay records as filed in PubChem.
# This is a sample that favours compounds with a hit; in the whole collection about 1.2% have one here.
# EPAC1 antagonist = EPAC1 (human) antagonism. O95398. actives 0.14% (n = 360,000). EPAC1 GEF assay, Rap1b-BODIPY-GDP exchange fluorescence. Potency, µM (doses to about 115 µM), without a hit: at the top dose activity change, negative = inhibition, usual class: inhibitors;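 also: plate controls were vehicle for no effect and positive control for full effect; nearly all actives have a fitted effect of over 50% in size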
# USP1-UAF1 inh = inhibitors of human USP1/UAF1 deubiquitinase. actives 0.23% (n = 390,000). recombinant USP1/UAF1, Ub-Rhodamine cleavage fluorescence. Potency, µM (highest dose often 57.1 µM), for the others: top-dose activity change, negative = inhibition, most hits filed as inhibitors. O94782. AID 743255; also: % is scaled to controls: 0 for no effect and ±100 for the full control effect; nearly all actives have a fitted effect of over 60% in size
#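 USP1/UAF1 complex at 1 nM was preincubated with compound for 15 min at room temperature, then Ub-Rho substrate (150nM final) was added. Fluorescence (480/540 nm) was read kinetically, 6 reads every 60 seconds.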
# EPAC1 ag = activates human EPAC1 exchange factor | O95398 | EPAC1 agonist qHTS, biochemical assay; response scale: 100% = response to 6.5 mM cAMP | Potency, µM (doses to about 154 µM), inactives show top-dose activation, usual class: activators | actives 0.073% (n = 360,000) | AID 720707; also: nearly all actives have a fitted effect of over 60% in size
#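 Normalized to 6.5 mM cAMP, activity reflects EPAC1-catalysed release of BODIPY-GDP from Rap1B, followed kinetically over 30 min at 480 nm excitation, 540 nm emission. Reaction contained 100 nM EPAC1, 250 nM Rap1B-BODIPY-GDP, 50 uM GDP.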
# EPAC2 ag = EPAC2 (human) agonism; Q8WZA2; EPAC2 activation, biochemical qHTS; response scale: 100% = 6.5 mM cAMP response; Potency, µM (highest dose often 154 µM), inactives show top-dose activation, most hits filed as activators; actives 0.079% (n = 360,000); AID 720711; also: nearly all actives have a fitted effect of over 50% in size
#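 Each well held 100 nM EPAC2, 250 nM RAP1B-BODIPY-GDP and 50 uM GDP. Fluorescence, read at 5-min intervals to 30 min, was referenced to a 6.5 mM cAMP positive control.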
# VDR inhibitor = blocks the human vitamin D receptor | VDR-SRC2-3 peptide fluorescence polarization, 2 h | P11473 | actives 0.93% (n = 400,000) | Potency, µM, for the others: max response, negative = inhibition, usual class: inhibitors; also: % is scaled to controls: 0 for no effect and ±100 for the full control effect
#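 Inhibition of the VDR/SRC2-3 peptide interaction is quantified by fluorescence polarization. Compounds (23 nl, pintool) incubate with the reagents for 2 hours at ambient room temperature.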
# EPAC2 antagonist = EPAC2 (human) antagonism. EPAC2 GEF exchange of Rap1B-BODIPY-GDP, fluorescence. AID 720708. actives 0.18% (n = 360,000). Potency, µM (series often up to 114 µM), for inactives: at the highest dose activity, negative = inhibition, hits mostly inhibitors; also: % is scaled to controls: 0 for no effect and ±100 for the full control effect; nearly all actives have a fitted effect of over 45% in size
# * = called active by the depositor; ? = inconclusive; . = no result shown. Calls follow the shape of the dose curve; as a rule, active = well fitted curve in the direction sought with a large enough effect; inconclusive = small, poorly fitted or top-dose-only effect, or another doubt; inactive = no such curve, though single readings can be large; an effect the other way counts as inactive or inconclusive. Potency is read from the fitted curve at half-maximal effect.
SMILES,EPAC1 antagonist,USP1-UAF1 inh,EPAC1 ag,EPAC2 ag,VDR inhibitor,EPAC2 antagonist
NC(CSS(=O)(=O)O)=NCCC12CC3CC(CC(O)(C3)C1)C2,3%,?,7%,-4%,40µM*,-1%
Cc1nc2ccccc2n1CCC(=O)O,1%,-21%,-6%,-6%,-8%,4%
CCCC/C=C/[C@H](c1ccccc1)[C@H](CO)Cc1cnc2ccccc2c1,.,.,.,.,2%,.
COc1ccc(-c2cc(=Nc3ccc(C(=O)O)cc3)c3cc(C)ccc3o2)cc1,-16%,-6%,0%,2%,2%,-6%
CN(Cc1ccco1)c1cc(-c2ccc3c(c2)OCO3)ncn1,.,.,.,.,22µM*,.
N#C/C(=C/c1ccc(F)cc1)C(N)=S,-14%,-6%,10%,2%,89µM*,-9%
O=C(CN1C(=O)COc2ccc(S(=O)(=O)N3CCOCC3)cc21)N1CCN(c2cccc(C(F)(F)F)c2)CC1,.,-25%,.,.,9%,.
Oc1ccccc1C1C=C(c2ccc3c(c2)OCO3)NC(c2cccc(Cl)c2)N1 (stereo unspecified),.,.,.,.,-12%,.
CC(=O)Nc1ccc(S(=O)(=O)NNc2ccc([N+](=O)[O-])cc2)cc1,0%,-13%,5%,8%,89µM*,13%
Nc1c(S(=O)(=O)O)cc(Nc2cccc3ccccc23)c2c1C(=O)c1ccccc1C2=O,.,.,.,.,35µM*,.
Cc1ccccc1NC1c2ccccc2C(=O)N1Cc1ccco1 (stereo unspecified),3%,-27%,-10%,8%,-29%,32µM*
CN1CCC2(CC1)CCN(C(=O)c1cc(C(F)(F)F)cc(C(F)(F)F)c1)CC2,.,.,.,.,-1%,.
CC(=O)NCCNc1ncnc2ccc(-c3cccc(NS(C)(=O)=O)c3)cc12,.,.,.,.,45µM*,.
CCOC(=O)c1c(C)sc(-c2c(-c3cc(C)ccc3C)[nH]c3c2c(=O)[nH]c(=O)n3C)c1O,.,25µM*,.,.,11%,.
COc1ccc(NC(=O)CCc2nnc3n(CC(C)C)c(=O)c4ccccc4n23)cc1,.,-17%,.,.,8%,.
COc1cc(CCNC2=CC(=O)c3ncccc3C2=O)ccc1O,-5%,18µM*,-2%,-4%,-16%,-5%
COc1cc(/C=C(\C#N)C(N)=O)ccc1OS(=O)(=O)c1ccc(C)cc1,-28%,-26%,4%,24%,?,-10%
CC(=O)/C(=C/c1ccccc1)C(=O)Nc1ccccc1C,-19%,-7%,3%,13%,22µM*,7%
COc1c(C=O)c(=O)[nH]c2c(OC)cccc12,.,.,.,.,0%,.
O=C(O)Cn1nc(N2CCN(c3ccccc3)CC2)ccc1=O,.,-22%,.,.,-27%,.
COc1ccc(NC(=O)CCCS(=O)(=O)c2nc(-c3ccc(OC)c(OC)c3)cc(C(F)(F)F)n2)cc1OC,.,?,.,.,79µM*,.
O=C1C=CC(=C(c2ccc(O)cc2)c2ccc(O)cc2)C=C1,-16%,-12%,8%,-1%,50µM*,4%
COc1ccc(/C=C/C(=O)c2ccc(C(=O)/C=C/c3ccc(OC)c(OC)c3)cc2)cc1OC,-10%,-9%,7%,0%,-18%,1%
COc1ccc2c(c1)C(=O)[C@@H](OC(=O)Nc1ccc(C)c(Br)c1)[C@H](c1ccc(OC)c(Br)c1)O2,.,.,.,.,-7%,.
CCCCC[C@H](O)/C=C/C1C(=O)C=C[C@H]1C/C=C\CCCC(=O)OC (stereo partly specified),?,?,-22%,3%,25µM*,?
O=c1cc(O)c2ccc(O)cc2o1,-26%,-7%,4%,8%,-6%,2%
